The campaign covered roughly 69,000 compounds. About 8,600 (12%) showed an effect of 50% or more. Shown is part of a subset that was picked to be rich in strong results.

In this assay the test system is Plasmodium berghei. As to the kind of experiment: Screen against P. berghei liver stage (PbLuc), transformed with Luciferase, at 10uM. The class given is functional, HepG2. The following applies: tested at 10 uM.
For `Cc1c(C2CCCN(C(=O)c3ccncc3)C2)n2c(nc1=O)CCC2` (stereo unspecified), the INHIBITION was 20.8%.

In the case of `O=C1CCN(C(=O)CCc2ccc(Cl)cc2Cl)CCN1`, the INHIBITION is 4.97%. With `Cc1ccc(OCCCNC(=O)CN(C)c2ccc(C#N)cn2)cc1` the figure was 49.3%; with `Cc1noc(C)c1CN1CCN(Cc2ccncc2)c2ncccc2C1`, 29%. Next, `Cc1nc(C2CCCN(C(=O)c3ccc(S(C)(=O)=O)cc3)C2)no1` (stereo unspecified): -29.8%; `CC(C)N(C)Cc1nnc2n1CCN(S(=O)(=O)C1CC1)CC2`: 29%; `CCCC1CCCN(Cc2csc(-c3cnn(C)c3)n2)CC1` (stereo unspecified): 55.9%.

As to `CC(C)CSCCCNC(=O)C1CCOC1` (stereo unspecified), the INHIBITION came to 33.7%. For the compound `COC1CCN(C(=O)CCn2cccn2)CC1`, the INHIBITION was -9.85%. Next, `CCNc1cc2c(nn1)CCN(C(=O)c1ccsc1)C2`: 37.8%; `Cc1cc2ccncc2n1CC1(O)CCN(C(=O)c2cccnc2)CC1`: 9.98%. In the case of `CCC/C=C/c1ccc(CN2CCCC2)cn1`, the INHIBITION is listed as -4.51%. With `N#CC1CCN(C(=O)NCCc2ccc(Cl)s2)CC1` the figure was -7.31%; with `c1ccc(Oc2ccc(OC34CCCN(CC3)C4)cc2)cc1` (stereo unspecified), 57.6%. With `CC(NC(=O)NC1CCN(Cc2ccncc2)CC1)c1cccc(F)c1` (stereo unspecified) the figure was 13%. For the compound `CC(C)N1CCC(Cc2cncc(-c3cc(F)ccc3C(=O)O)n2)CC1`, the INHIBITION is 41.2%. Next, `OCC1(CC2CCCCO2)CCN(c2cnc3ccccc3n2)CC1` (stereo unspecified): 83.9%; `O=C(NC1CCc2c(ccc(=O)n2CC2CC2)C1)c1cscn1` (stereo unspecified): 41.2%; `Cc1cc(CN(C)C(C(=O)O)c2ccc(C(C)(C)C)cc2)on1` (stereo unspecified): 58.4%. As to `COCC1c2c(cnn2C)CCN1Cc1cccc(C)c1` (stereo unspecified), the INHIBITION was 26.3%. With `Cc1ccc2c(n1)N(C)CCN(C(=O)NC(C)C)C2` the figure was 23.6%; with `O=C(NC[C@@H]1C[C@@H]2CN(C(=O)CO)C[C@H]2O1)c1ccsc1`, 52.1%; with `O=C(c1cnccn1)N1CCC2(CCN(Cc3ccsc3)CC2)CC1`, 16.4%. As to `CNC(=O)c1ccc(OC)c(NCc2noc(-c3cccs3)n2)c1`, the INHIBITION came to 10%. For the compound `Cc1csc(C(C)(C)NCc2ncc(-c3ccccc3)o2)n1`, the INHIBITION is listed as -20.3%. With `Cc1cnn(CC2CN(Cc3nnc(-c4ccccc4)o3)CCO2)c1` (stereo unspecified), the INHIBITION was determined as -13.3%. With `Cc1nn(C)c(C)c1-c1ccnc(N(C)Cc2nc(C(C)C)no2)n1` the figure was 68.2%; with `CC(NC(=O)NCCCN(C)S(C)(=O)=O)c1ccc(C#N)cc1` (stereo unspecified), 44.1%. On to `CCOC(=O)CC1CCCCN1C(=O)c1cccc2ccnn12` (stereo unspecified), for which the INHIBITION worked out at -22.1%. As for `CC(=O)N1CCCC1c1nccnc1Nc1ncccn1` (stereo unspecified), the INHIBITION stood at -107%.

As for `O=C1CC2(CCCC2)CC(=O)N1Cc1ncccn1`, the INHIBITION was 29.4%. With `Cc1ccc(CN2CCC(F)(F)C3(CCN(c4cnccn4)C3)C2)o1` (stereo unspecified), the INHIBITION amounted to 35.1%. With `CCC(=O)N1CCC(Cc2ccccc2-c2ccncc2)(C(N)=O)C1` (stereo unspecified) the figure was 7.52%. With `CCc1nc(CN2CCOC(CN(C)c3cccnn3)C2)cs1` (stereo unspecified) the figure was -4.16%; with `CC(C)Cc1nc(OCC(N)=O)c(C#N)c2c1CCC2`, 16.6%. Next, `NC(=O)c1ccc(C2CCCN2C(=O)CCn2nnc3ccccc32)s1` (stereo unspecified): 7.6%; `COCCC1COC2(CCN(C(=O)Cc3ccccc3)CC2)C1` (stereo unspecified): 28.7%.

For `COc1c(CNC2(c3noc(C)n3)CCC2)c(C(C)C)nn1C`, the INHIBITION came to -113%.

Turning to `Cc1nc(CN2CCCC(CCc3ccccc3C(F)(F)F)C2)co1` (stereo unspecified), the INHIBITION was determined as 74.5%.

For the compound `CCOc1ccc2cc(C(=O)NCCNc3ccc(C)nn3)[nH]c2c1`, the INHIBITION was -21.9%.

As to `O=C(NCCc1nnc2n1CCCCC2)N1CCC2(CCCC2)CC1`, the INHIBITION came out at -56.9%. Next, `Cc1nnc2n1CCN(C(=O)c1cc3cc(F)ccc3[nH]1)C2`: 14.1%; `Fc1ccc(CN2CCO[C@H]3[C@H](OCC4CCCC4)CC[C@@H]32)cc1`: 66.8%; `CN1CC(=O)N(c2ccccc2)CC12CCN(C(=O)CC1CC1)C2` (stereo unspecified): 4.68%. Next, `CN(C)c1cccc(C(=O)N2CCCC2c2ncc3c(n2)CCNC3)c1` (stereo unspecified): -16.7%; `Cc1c[nH]c(CN(C)C(=O)[C@@]23CNC[C@@H]2CN(c2ncccn2)C3)n1`: 30%. On to `Cc1nn(CC(=O)N(C)Cc2nncn2C(C)C)c(=O)c2ccccc12`, for which the INHIBITION turned out to be -7.27%.

`CCn1nc(C)c(NC(=O)CCn2ncc3cc(C)ccc32)c1C`: the INHIBITION is recorded as 50.7%. Consider `O=C(c1nnn(-c2ccc(F)cc2)n1)N(CCO)Cc1ccccc1`, for which the INHIBITION was -137%. Next, `Cc1ccn(-c2ccnc(N3CCC(N4CCCCC4)CC3)n2)n1`: -13%; `Cc1ccccc1-c1noc(CN2CCc3nn(C)c(=O)cc3C2)n1`: 7.08%; `O=C1CCC2(CCC(NC(=O)NCc3ccccc3)CC2)N1` (stereo unspecified): -46.7%.

With `Fc1ccccc1C1(CNC2CCOC3(CCOCC3)C2)CCCC1` (stereo unspecified), the INHIBITION was 14.4%. With `CCOCCCNCc1cc(O)c2cc(C)ccc2n1` the figure was 0.672%; with `CCCc1n[nH]c(C2CN(CCc3cccs3)CCO2)n1` (stereo unspecified), -23.9%. Turning to `CCc1ccc(CN2CC[C@@H]3CN(S(C)(=O)=O)CCO[C@@H]3C2)o1`, the INHIBITION is given as 42.6%.

(Values after ChEMBL document CHEMBL4513216, “Probing the Open Global Health Chemical Diversity Library for Multistage-Active Starting Points for Next-Generation Antimalarials” (ACS Infect Dis, 2020).)
